Compound activity as filed in PubChem.
An excerpt weighted towards active compounds, which were near 27% of everything screened.
PTK2B oligo ant: blocks oligomerization of human Pyk2 in cells | Q293 cells, Pyk2 FERM NanoBiT luminescence; hits give low values | z-score (the deposit names both 25 µM and 10 µM) | AID 1347419 | hit rate 0.83% among 99,000;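 active means Z-score of -3 or lower, scaled per plate to the spread of control and sample wells; inactive means z-score above -3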;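 further: negative z-score means lost luminescence so less FERM oligomerization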
CYP2C9 act: CYP2C9 (human) activation | P11712 | recombinant CYP2C9, luciferin-H conversion, luminescence; hits give high values; factor 1 = untreated enzyme, 0 = blocked | activation factor at 5 µM | hit rate 1.4% among 96,000;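 active means activation factor of 2 or more for CYP2C9 at a 5 µM dose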;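 further: 0 = sulfaphenazole-blocked wells and 1 = vehicle-only wells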
Target sequence (P11712 whole entry, looked up): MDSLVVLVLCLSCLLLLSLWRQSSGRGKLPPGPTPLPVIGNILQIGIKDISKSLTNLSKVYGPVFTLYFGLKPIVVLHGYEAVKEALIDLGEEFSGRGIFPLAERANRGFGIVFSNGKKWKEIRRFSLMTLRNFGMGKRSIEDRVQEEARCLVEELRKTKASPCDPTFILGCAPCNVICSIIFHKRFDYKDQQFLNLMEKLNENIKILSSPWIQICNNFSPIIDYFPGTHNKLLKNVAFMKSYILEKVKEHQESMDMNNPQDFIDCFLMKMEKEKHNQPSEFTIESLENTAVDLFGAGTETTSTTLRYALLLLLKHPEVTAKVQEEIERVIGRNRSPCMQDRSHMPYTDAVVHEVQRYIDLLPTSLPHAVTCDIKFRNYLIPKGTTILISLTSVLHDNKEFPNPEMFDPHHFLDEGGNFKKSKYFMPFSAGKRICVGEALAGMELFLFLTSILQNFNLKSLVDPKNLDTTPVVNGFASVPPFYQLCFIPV
Cav3 T inh: blocks human Cav3.2 T-type calcium channel | O95180 | Cav3.2-expressing cells, Fluo-4 calcium fluorescence FDSS; hits give low values | B-score at 10 µM | hit rate 4% among 100,000;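 active means single-dose well whose peak fluorescence ratio is a statistical outlier from its plate by either plate-standardised score or position-corrected B-score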
CYP2C19 inh: inhibitors of human CYP2C19; P33261; CYP2C19 Supersomes, luciferin-H EGE luminescence, 30 min; inhibition, % at 5 µM; hit rate 21% among 96,000; AID 778;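 active means CYP2C19 inhibition above a set limit at 5 µM in the primary screen, cut at about 50% in these data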;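 further: plate controls were negative control wells for no effect and 2.5 mM tranylcypromine positive control for full effect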
CYP2C9 inhib: inhibitors of human CYP2C9; P11712; CYP2C9 Supersomes, luciferin-H conversion, luminescence; inhibition, % at 5 µM; hit rate 20% among 96,000; AID 777;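 active means blocking of liver enzyme CYP2C9 beyond about 50% at 5 µM, limit read from the data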
CYP2C19 act: increases human CYP2C19 enzyme activity; P33261; recombinant CYP2C19, luciferin-H EGE luminescence; hits give high values; 0 = fully inhibited enzyme, 1 = untreated enzyme; 96,000 tested, under 10 active; activation factor at 5 µM;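 active means activation factor of at least 2 at 5 µM in the primary screen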;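 further: 0 = wells with 2.5 mM tranylcypromine and 1 = vehicle-only wells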
* marks the source's active call; other numbers are inactive results; x = no result given.

SMILES	PTK2B oligo ant	CYP2C9 act	Cav3 T inh	CYP2C19 inh	CYP2C9 inhib	CYP2C19 act
O=C(C1CCCN(S(=O)(=O)c2cccc3nsnc23)C1)N1CCN(c2ccccn2)CC1 (centres undefined)	0.58	0.2	0.547	28.6	75.6*	0.7
O=C(NCCCN1CCOCC1)c1ccc(CS(=O)(=O)Cc2ccc(Cl)cc2)o1	-0.31	1	-0.249	-4.0	1.7	1
Cc1cc(C)nc(SCc2nnc(SCC(=O)N3CCCc4ccccc43)n2C)n1	1.43	1.5	0.97	11.0	-50.2	0.9
CCCCCCCCCS(=O)(=O)N/N=C/c1cccc([N+](=O)[O-])c1	0.3	0.3	-0.216	21.8	67.9*	0.8
N=c1c2c(-c3ccccc3)c(-c3ccccc3)n(Cc3ccco3)c2ncn1Cc1ccco1	-2.08	0.2	-9.34*	66.0*	83.0*	0.3
CC(NC(=O)COC(=O)c1cn(-c2ccccc2)nc1-c1cccs1)c1ccccc1 (centres undefined)	0.74	0.3	-2.57	31.6	66.8*	0.7
COC(=O)C1=C(C)N(C)C(C)=C(C(=O)OC)C1c1ccccn1	1.3	0.2	0.481	26.7	82.1*	0.7
Fc1ccc(C(CCCn2nnc(-c3cccnc3)n2)c2ccc(F)cc2)cc1	-3.7*	0.4	-4.21*	58.7*	58.7*	0.4
O=C(CSc1ccsc1[N+](=O)[O-])N1CCN(c2ccc(Cl)cc2)CC1	0.3	x	x	x	x	x
CCN(CC)C(=O)c1cn(CC)c(=O)c2cc(OC)c(OC)cc12	1.2	1.1	-0.133	-22.6	-12.8	1.2
COC(=O)C1=C(C)NC(=O)CC1c1ccc(F)c(Br)c1 (centres undefined)	-0.96	0.7	0.369	50.9*	27.4	0.5
CC(C)(C)c1ccc(/C=N/NC(=O)Cc2c[nH]c3ccccc23)cc1	-2.45	0.3	-2.54	27.6	74.0*	0.7
CCNC(=S)NNC(=O)c1cc(-c2cccc(OCC)c2)nc2ccccc12	0.43	0.2	-1.55	37.6	84.1*	0.6
CCCCCn1c(CCCNC(=O)CC)nc2ccccc21	x	x	0.993	x	x	x
CCOC(=O)c1c(N2C(=O)Nc3cc(Cl)c(Cl)cc3N2O)sc2c1CCCCC2	-0.8	0.3	-3.94*	17.4	69.6*	0.8
COC(=O)C[C@H]1c2cc(C(F)(F)F)ccc2S(=O)(=O)N1C1CCCCC1	x	x	0.068	x	x	x
Cc1ccccc1-n1nc2c(c1NC(=O)COc1ccc(Cl)cc1)CS(=O)C2 (centres undefined)	x	0.8	x	100.2*	21.6	0
COC(=O)C1=C(C)N(C)C(C)=C(C(=O)OC)C1c1ccccc1C	-2.54	0	-1.05	98.5*	96.3*	0
COCCNC(=O)C(c1ccc(F)cc1)N(CC1CCCO1)C(=O)CCC(=O)Nc1ccccn1 (centres undefined)	1.29	1.1	0.505	-14.5	-14.7	1.1
NNC(=O)c1ccc([N+](=O)[O-])c(CS(=O)(=O)c2ccc(Cl)cc2)c1	1.33	0.7	x	74.8*	33.2	0.3
CCn1nnnc1SCC(=O)Nc1cc(OC)cc(OC)c1	-0.18	1	0.505	2.7	4.5	1
COc1cc(-c2cc(=O)c3c(O)c(OC)c(OC)c(O)c3o2)ccc1O	x	x	1.34	x	x	x
CCc1ccc(N2CC(C(=O)NCc3ccco3)CC2=O)cc1 (centres undefined)	0.29	x	0.221	x	x	x
Cc1occc1-c1nnc(SCC(=O)Nc2ccc(F)cc2)n1Cc1ccccc1	-0.84	0.3	-6.2*	26.5	72.0*	0.7
COCCn1c(C)cc(C(=O)CSc2nncn2-c2ccccc2)c1C	-0.02	1	0.158	56.8*	0.8	0.4
O=C(Cc1ccc(-n2cccc2)cc1)N1CCc2ccccc21	0.32	0.9	-0.463	58.6*	11.3	0.4
S=C(NN=C(C1CC1)C1CC1)Nc1ccccc1	-0.57	x	x	x	x	x
N#Cc1cccc(Cn2nnc(-c3ccccc3)n2)c1	-1.64	0.6	-2.58	69.4*	36.6	0.3
COc1cc(C)c(C)cc1S(=O)(=O)N1CCN(Cc2ccccc2)CC1	-0.87	0.4	1	88.8*	62.6*	0.1
O=C(Nc1cccc(Cl)c1)N(Cc1nc2ccccc2c(=O)[nH]1)C1CCCC1	0.3	0.8	-6.03*	-7.7	19.4	1.1
